Results filed as inconclusive are left out. Active and inactive are the calls of the source. Rule for the calls: active = hit-call score of the fitted dose curve at least 0.9, where 1 is the maximum; inconclusive = response in the unintended direction; inactive = score below 0.9.
Assay: ACEA_AR_antagonist_AUC_viability: ACEA Biosciences xCELLigence Real-Time Cell Analysis on Androgen Receptor Antagonism for Viability (AID 2283776);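 note: 22Rv1 human prostate cancer cells growing on impedance electrode plates; area under impedance growth curve at 80 h after dosing as viability; hits lower the growth signal relative to DMSO meaning cytotoxicity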
Procedure, shortened: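 Real-time electrical impedance tracks 22Rv1 proliferation after continuous compound exposure (top 100 uM final, 1:4 steps, 8 concentrations). The 80 h area-under-curve serves as the cytotoxicity readout relative to DMSO.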

SMILES	AC50	outcome
CCCCOC(=O)c1ccc(O)cc1	56.7 µM (active)	
c1ccc(C[n+]2cccc3ccccc32)cc1	82.3 µM (active)	
CC(O)CC(C)(C)O (stereo not given)		inactive
CCCCCCCCCCCO	85 µM (active)	
O=C1c2ccccc2C(=O)N1CCc1noc(-c2ccc(CN3CCCCCC3)s2)n1	6.41 µM (active)	
CCO[Si](CCCNC(N)=O)(OCC)OCC		inactive
O=C(O)c1ccccc1-n1cc(C(=O)O)c(=O)c2cc(Nc3c(F)cc(F)cc3Cl)c(Cl)cc21		inactive
CCCCCCCCN(C)CCCCCCCC		inactive
OCCO		inactive
CCN(Cc1cccnc1)C(=O)c1cccc(Cl)c1[C@]1(C)C(=O)N(Cc2ccc(OC)cc2OC)c2ccc(Cl)cc21	20.7 µM (active)	
NC(=O)c1nc(-c2cccc(-c3cc(F)ccc3OCC(F)(F)C(F)(F)F)c2)n[nH]1	19.3 µM (active)	
CC[C@@H]1C[C@H](N(Cc2cc(C(F)(F)F)cc(C(F)(F)F)c2)C(C)=O)c2cc(C(F)(F)F)ccc2N1C(=O)OC(C)C		inactive
c1ccc2ccccc2c1		inactive
Cc1ncc(CO)c(CO)c1O		inactive
O=C(OCCCCCCOC(=O)c1ccccc1)c1ccccc1	71.5 µM (active)	
Clc1cc(Cl)c2c(c1)N=C1CCCCCN1C2		inactive
CCCCCCCC[Si](OCC)(OCC)OCC		inactive
CN(C)C(=O)C1(N2CCCCC2)CCN(CC[C@@]2(c3ccc(Cl)c(Cl)c3)CN(C(=O)c3ccccc3)CCO2)CC1	11.5 µM (active)	
CN1C(=O)CC[C@H]1c1cccnc1		inactive
Cc1cc2c(cc1C(F)(F)F)N(C(=O)Nc1ccc(Oc3cccnc3C)nc1)CC2	15.1 µM (active)	
